Out of some 5,500 compounds screened, about 2,000 (36%) were called active. About 18% were inconclusive and are not listed. Rule as the data show it: active = normalized growth mostly below about 0.91 (no sharp cut-off); inconclusive = no clear call, values can overlap the other calls; inactive = mostly above about 0.92. The list shows a part of the results.
Assay: chemical genetic growth profiling, strain panel (AID 1159580);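 also: tested at 20 µM; growth read once vehicle control cultures reached saturation at 30 °C; 1 = growth at the plate median or of vehicle wells; lower values mean less growth of the strain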
Conditions: S. cerevisiae deletion strains, growth OD

Measured: normalized growth

CC1CC2C3CCC4=CC(=O)C=CC4(C)C3(F)C(O)CC2(C)C1(O)C(=O)CO (stereo not drawn)
inactive: locus YAL040C, strain CLN3, active compounds read low 0.987 | locus YDR363W, strain ESC2, active compounds read low 0.955 | locus YER002W, strain NOP16, active compounds read low 1 | locus YGR078C, strain PAC10, active compounds read low 1.02 | locus YNL175C, strain NOP13, active compounds read low 1.01 | locus YNL197C, strain WHI3, active compounds read low 0.999 | locus YNL224C, strain SQS1, active compounds read low 1.01 | locus YOR083W, strain WHI5 (second series), active compounds read low 1.01

— PubChem BioAssay AID1159580 (chemical genetic matrix, 2015)
